Experimental data reported in PubChem BioAssay.
Activity calls are given as the source filed them.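 How the source made its calls: active means mean z-score across replicates of 1.96 or higher in either the MELAS or the Rieske mutant cell line; inactive means the rest.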

Experiment: survival rescue of mitochondrial mutant cells in low glucose, primary screen, MELAS cybrids, Rieske KO mouse fibroblasts, CellTiter-Glo (AID 1508586);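 further: test concentration not given here; z relative to plate mean and SD of compound and empty wells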
Details: MELAS cybrid survival, CellTiter-Glo 48 h, stronger effect = higher value

Structure (SMILES) | z-score
CCc1nc(CNc2cc(C(=O)N[C@H](C)c3ccc(OC)cc3)cc(S(=O)(=O)N(C)C)c2)c(C)[nH]1 | -0.507 (inactive)
Cc1cccc(Nc2ncc(-c3ccccc3)o2)c1 | 0.673 (inactive)
NC(=O)c1cccc(Nc2nccc(Nc3cccc4[nH]ncc34)n2)c1 | 0.00705 (inactive)
CS(=O)(=O)CCNCc1ccoc1-c1ccc2ncnc(Nc3ccc(OCc4ccccc4)cc3)c2c1 | 0.221 (inactive)
NC(=O)c1cc(-c2ccc(F)cc2)cc(-c2ccncc2)c1N | -0.833 (inactive)
CCS(=O)(=O)c1ccc(OC)c(Nc2ncc(-c3cccc(C(C)=O)c3)o2)c1 | 1.14 (inactive)
COc1cc2ncn(-c3cc(OCc4ccccc4Cl)c(C(N)=O)s3)c2cc1OC | 0.0989 (inactive)
CC(C)Cn1nc(C(=O)NCc2cccnc2)c2c1CCN(C(=O)c1scc3c1OCCO3)C2 | -0.675
COc1cccc(-n2ncc3c(N/N=C/c4ccc(S(C)(=O)=O)cc4)ncnc32)c1 | 1.75 (inactive)
Nc1nonc1-c1nc2cnccc2n1C1CC1 | -0.391 (inactive)
CN(C)c1ncc(CN2CCc3c(cc(Cc4ccccc4)c(=O)n3Cc3ccc(F)cc3)C2)s1 | -0.5 (inactive)
COc1ccccc1C(=O)N1CCN2C(=O)[C@@H]3CSCN3C(=O)[C@H]2C1 | -0.216 (inactive)
NC(=O)c1sc(-n2cnc3ccccc32)cc1OCc1ccccc1Br | -0.754 (inactive)
COC(=O)Nc1nc2ccc(Sc3ccc(NC(=O)Nc4cc(C(F)(F)F)ccc4F)cc3)cc2[nH]1 | -0.309 (inactive)
C[C@H]1NC(=O)NC1=O | 0.723 (inactive)
COc1cc2ncn(-c3cc(OCCc4ccccc4)c(C(N)=O)s3)c2cc1OC | -0.0219 (inactive)
COc1cccc(Nc2nccc(-c3cnn4ncccc34)n2)c1 | 0.875 (inactive)
CS(=O)(=O)CCNCc1coc(-c2ccc3ncnc(Nc4ccc(OCc5ccccc5)cc4)c3c2)c1 | -0.812 (inactive)
CCN1CCN(C(=O)c2cc(-c3cc(C)cs3)cc(S(=O)(=O)N3CCOCC3)c2)CC1 | -0.416 (inactive)
NC(=O)Cc1ccccc1Oc1nccc(-c2c(-c3ccc(F)cc3)ncn2C2CCNCC2)n1 | -0.586 (inactive)
O=C(Nc1ccc(Oc2ccc3nc(NC(=O)c4ccco4)[nH]c3c2)cc1)Nc1cc(C(F)(F)F)ccc1F | -1.24
CC(C)NS(=O)(=O)c1cc(NC2CCCCC2)cc(C(=O)NC2Cc3ccccc3C2)c1 | -0.22 (inactive)
